The test system of assay [1] is Human papillomavirus type 1a protein E7 (residues 44-93). Kind of assay: HPV1a E7 fragment binders on microarrays, primary screen, biochemical, small-molecule microarray, residues 44-93, 635 nm fluorescence (AID 1108).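 Also: E7 fragment applied at 1 µg/mL in TBST for 1 h at 4 C; score combines spot fluorescence with its signal to noise ratio.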 The note with it: small-molecule microarray binding, fluorescence 635 nm; higher = more signal.
Assay [2] in a line: modulators of HCV replicon luciferase signal, primary screen, HCV replication inhibitor project, Huh7 cells, luciferase reporter (AID 1109).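 Also: huh7 hepatoma cells harbouring a luciferase neomycin HCV replicon reporter; luciferase luminescence as measure of HCV replicon replication; test concentration not given here.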 The note with it: 48 h, higher = more signal. In general terms: Replicon systems follow genome replication, usually without infectious particles.
Assay [3] has as its target Left-right determination factor 2 (Homo sapiens) (UniProt O00292). Kind of assay: LEFTY2 binders on small-molecule microarrays, primary screen, biochemical, small-molecule microarray, 635 nm fluorescence scan (AID 1110). The following applies: LEFTY2 binding, higher = more signal.
The target in assay [4] is Calmodulin-1 (Homo sapiens) (UniProt P0DP23). Kind of assay: CALM1 binders on microarrays, EGTA buffer, profiling panel, biochemical, small-molecule microarray, Cy5-labelled CALM1 (AID 1111).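 Also: labelled calmodulin applied in Tris saline Tween buffer holding calcium plus EGTA and DTT.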 The note with it: Cy5-CALM1 binding fluorescence, higher = more signal.
Assay [5] has the same target. Kind of assay: calcium-bound CALM1 binders on microarrays, profiling panel, artefact control for SMM control-protein annotation, biochemical, small-molecule microarray, Cy5-labelled CALM1, plus calcium (AID 1112).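 Also: score merges spot fluorescence with signal to noise from triplicate slides.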 The following applies: Cy5-CALM1 binding fluorescence, higher = more signal.
Assay [6] in a line: small-molecule microarray binders of probe aWnt5a, primary screen, biochemical, biotinylated probe, 635/667 nm fluorescence (AID 1113).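 Also: score merges 667 nm fluorescence intensity with signal-to-noise per printed feature.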 The following applies: higher = more signal.
A short description of assay [7]: small-molecule microarray binders of probe aShh, primary screen, biochemical, biotinylated probe, 635/667 nm fluorescence (AID 1114).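 Also: probe is biotin-labelled aShh protein from a stem cell growth factor screen; measures binding of labelled protein to compounds printed on the slide; score merges feature fluorescence at 667 nm with signal-to-noise.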 The note with it: higher = more signal.
A short description of assay [8]: small-molecule microarray binders of probe aNog, primary screen, biochemical, biotinylated probe, 635/667 nm fluorescence (AID 1115).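 Also: probe is biotinylated aNog protein used at 0.15 µg/mL for 1 h at 4 C; z-score combines 667 nm fluorescence of each spot with its signal to noise.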 The note with it: higher = more signal.
Assay [9] deals with Torsin-1A-interacting protein 1 (Homo sapiens) (UniProt Q5JTV8). Kind of assay: LAP1 binders from COS7 cell lysate, primary screen, small-molecule microarray, 635/667 nm fluorescence (AID 1116). The note with it: COS7-hLAP1 lysate binding, 635 nm fluorescence, higher = more signal.
In assay [10] the target is Alpha-bungarotoxin (Bungarus multicinctus) (UniProt P60615). Put plainly: alpha-bungarotoxin binders on microarray, profiling panel, artefact control for SMM control protein annotation, biochemical, small-molecule microarray, Alexa647 label, 635/667 nm fluorescence (AID 1117). The following applies: alpha-BTX-A647 binding fluorescence, higher = more signal.
A further assay deals with Albumin (Bos taurus) (UniProt P02769). Put plainly: bovine serum albumin binders on microarray, profiling panel, artefact control for SMM control protein annotation, biochemical, small-molecule microarray, Alexa647 label, 635/667 nm fluorescence (AID 1118).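 Also: score merges 667 nm emission intensity and signal-to-noise per printed compound spot.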 The following applies: BSA-A647 binding, fluorescence 635 nm, higher = more signal.
Assay [11] is described as follows: small-molecule microarray binders of probe aXIP, primary screen, biochemical, NeuroSMM set, 635/667 nm fluorescence (AID 1119).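 Also: probe is the protein aXip251-270 applied at 1 µg/mL to compound-printed slides; binding of probe to printed compounds measured as 667 nm fluorescence plus signal to noise.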 The following applies: higher = more signal, called active from +8 up or from −8 down.
A short description of assay [12]: small-molecule binders of probe aNOTCH3, primary screen, biochemical, small-molecule microarray, 635/667 nm fluorescence (AID 1120).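 Also: probe is a biotin-tagged antibody raised against NOTCH3 rather than NOTCH3 protein; score merges spot fluorescence near 667 nm with spot signal to noise.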 The note with it: higher = more signal.
Assay [13] in a line: small-molecule binders of probe aNOTCH2, primary screen, biochemical, small-molecule microarray, 635/667 nm fluorescence (AID 1121).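 Also: score merges feature fluorescence read at 667 nm with its signal to noise.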 The note with it: higher = more signal.
The target in assay [14] is Carbonic anhydrase 2 (Homo sapiens) (UniProt P00918). Put plainly: CAII small-molecule binders, profiling panel, biochemical, small-molecule microarray, Alexa647-labelled CAII (AID 1122). The note with it: CAII-A647 binding fluorescence, higher = more signal.
The nature of assay [15]: COS7 lysate on small-molecule microarray, probe aHis, 635 nm (AID 1123).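 Also: z-score combines 667nm fluorescence intensity with signal-to-noise per printed compound spot.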 The following applies: COS7 cell lysate, fluorescence, higher = more signal.
The nature of assay [16]: compound binding in COS7 lysate, probe aLAP1, primary screen, cell lysate, small-molecule microarray (AID 1124).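 Also: lysate comes from COS7 cells expressing LAP1 and is applied at 0.3 µg/mL; score merges spot fluorescence near 667 nm with signal-to-noise over triplicate slides.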 The following applies: probe aLAP1, fluorescence, higher = more signal.
The test system of the next assay is Sam68 (KHDRBS1). Kind of assay: Sam68 small-molecule binders, primary screen, biochemical, small-molecule microarray, 635 nm fluorescence (AID 1125).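 Also: score merges 667 nm channel intensity with signal to noise over triplicate slides.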 The note with it: small-molecule microarray binding, higher = more signal.
In assay [17] the test system is Chordin-like protein 2 (CHRDL2). Put plainly: CHRDL2 small-molecule binders, primary screen, biochemical, small-molecule microarray, 635 nm fluorescence (AID 1126).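 Also: printed compound slides probed with Chrdl2 protein at 4 µg/mL for 1 h at 4 C; score merges 667 nm emission intensity with signal to noise over three replicate slides.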 The following applies: small-molecule microarray binding, fluorescence 635 nm; higher = more signal.
The target of assay [18] is Concanavalin-A (Canavalia ensiformis) (UniProt P02866). Put plainly: ConA small-molecule binders, primary screen, artefact control for SMM control protein annotation, biochemical, small-molecule microarray, Alexa647 label, 635 nm (AID 1127).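 Also: z combines 667 nm emission intensity with signal-to-noise across three replicate slides.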 The following applies: ConA-A647 binding fluorescence, higher = more signal.

Each structure is given as a SMILES string. Calls of active or inactive are those of the source.

Concanavalin-A (Canavalia ensiformis), sequence (P02866 whole entry, looked up): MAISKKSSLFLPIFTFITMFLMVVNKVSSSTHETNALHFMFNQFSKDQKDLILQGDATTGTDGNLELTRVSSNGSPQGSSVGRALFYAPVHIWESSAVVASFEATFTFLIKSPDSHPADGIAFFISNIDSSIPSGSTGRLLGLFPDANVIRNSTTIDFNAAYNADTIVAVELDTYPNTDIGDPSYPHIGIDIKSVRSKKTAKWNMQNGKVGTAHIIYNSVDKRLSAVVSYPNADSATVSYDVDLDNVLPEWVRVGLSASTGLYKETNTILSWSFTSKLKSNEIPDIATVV
Albumin (Bos taurus), sequence (P02769 whole entry, looked up): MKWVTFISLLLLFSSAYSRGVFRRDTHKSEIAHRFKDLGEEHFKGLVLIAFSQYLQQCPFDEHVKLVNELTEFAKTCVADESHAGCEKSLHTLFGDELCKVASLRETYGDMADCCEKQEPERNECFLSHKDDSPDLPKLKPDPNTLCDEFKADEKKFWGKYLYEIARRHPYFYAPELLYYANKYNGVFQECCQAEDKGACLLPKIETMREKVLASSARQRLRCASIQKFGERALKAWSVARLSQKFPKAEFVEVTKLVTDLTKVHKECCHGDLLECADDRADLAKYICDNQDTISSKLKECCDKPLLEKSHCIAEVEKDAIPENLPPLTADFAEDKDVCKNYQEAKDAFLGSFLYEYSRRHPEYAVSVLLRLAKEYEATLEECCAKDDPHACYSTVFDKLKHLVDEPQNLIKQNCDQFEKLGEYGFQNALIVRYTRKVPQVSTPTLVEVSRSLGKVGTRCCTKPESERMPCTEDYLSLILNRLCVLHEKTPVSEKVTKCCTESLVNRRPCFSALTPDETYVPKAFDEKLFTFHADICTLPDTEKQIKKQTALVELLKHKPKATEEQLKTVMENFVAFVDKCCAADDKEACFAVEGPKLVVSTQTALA
Left-right determination factor 2 (Homo sapiens), sequence (O00292 whole entry, looked up): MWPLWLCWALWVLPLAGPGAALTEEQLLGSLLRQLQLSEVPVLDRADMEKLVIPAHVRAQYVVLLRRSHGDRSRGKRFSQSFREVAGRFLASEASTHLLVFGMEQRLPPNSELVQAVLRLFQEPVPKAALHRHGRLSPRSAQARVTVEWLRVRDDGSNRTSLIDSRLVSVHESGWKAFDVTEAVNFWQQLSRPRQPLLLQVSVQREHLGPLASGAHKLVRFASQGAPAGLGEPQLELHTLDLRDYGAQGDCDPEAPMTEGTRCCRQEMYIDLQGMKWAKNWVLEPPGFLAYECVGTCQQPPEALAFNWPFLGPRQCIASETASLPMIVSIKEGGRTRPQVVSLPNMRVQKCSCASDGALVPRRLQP
Alpha-bungarotoxin (Bungarus multicinctus), sequence (P60615 whole entry, looked up): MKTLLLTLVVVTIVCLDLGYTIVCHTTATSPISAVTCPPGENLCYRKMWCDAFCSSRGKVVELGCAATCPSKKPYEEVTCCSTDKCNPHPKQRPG
Torsin-1A-interacting protein 1 (Homo sapiens), sequence (Q5JTV8 whole entry, looked up): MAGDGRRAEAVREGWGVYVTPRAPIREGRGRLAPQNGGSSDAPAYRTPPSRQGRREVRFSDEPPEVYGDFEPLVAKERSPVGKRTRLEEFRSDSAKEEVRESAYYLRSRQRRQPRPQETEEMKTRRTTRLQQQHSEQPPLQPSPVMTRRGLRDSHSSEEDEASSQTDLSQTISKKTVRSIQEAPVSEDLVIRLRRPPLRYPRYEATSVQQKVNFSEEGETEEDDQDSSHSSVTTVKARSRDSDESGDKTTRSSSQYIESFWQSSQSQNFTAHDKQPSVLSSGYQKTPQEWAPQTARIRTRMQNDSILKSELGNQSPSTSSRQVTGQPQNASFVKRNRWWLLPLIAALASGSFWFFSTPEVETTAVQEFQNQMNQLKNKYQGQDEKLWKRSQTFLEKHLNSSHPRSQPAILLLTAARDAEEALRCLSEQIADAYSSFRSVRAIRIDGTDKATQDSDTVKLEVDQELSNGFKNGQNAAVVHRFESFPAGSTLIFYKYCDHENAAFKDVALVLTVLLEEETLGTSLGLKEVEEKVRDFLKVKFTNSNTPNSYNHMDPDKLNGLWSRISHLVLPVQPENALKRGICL

Take `N#Cc1ccc(NN2C(C(O)c3ccco3)C=CC3C(=O)N(c4ccccc4)C(=O)C32)cc1` (stereo not given): the composite z-score is -0.345 in assay [1]; -0.0879 in assay [3]; 0.144 in assay [4]; -0.539 in assay [5]; 0.0012 in assay [6]; -0.0035 in assay [7]. The composite z-score was 0.531 in assay [8]; -0.247 in assay [9]; 0.518 in assay [10]; 0.488 with Albumin (Bos taurus); 0.188 in [12]; -0.0148 in assay [13]. Besides, the composite z-score was found to be 0.89 in assay [14]; 1.5 in assay [15]; 0.687 in assay [16]; 0.0163 in the assay with Sam68 (KHDRBS1); 0.111 in assay [17]; 0.458 in [18]. For the same compound, the z-score in assay [2] was -0.36. For the same compound, the composite Z-score in assay [11] was 0.499 (inactive).

Turning to `Cc1ccc(C(C)CC(O)C2C=CC3C(=O)N(Cc4ccccc4)C(=O)C3N2n2cnnc2)o1` (stereo not given), the composite z-score was 1.22 in assay [1]; -0.304 in assay [3]; 0.455 in assay [4]; 0.0454 in [5]; 0.688 in assay [6]; 0.765 in assay [7]. The composite z-score in [8] was found to be 2.12; in [9], 0.342; in assay [10] it was 0.279; with Albumin (Bos taurus), 1.03; in assay [12], 1.3; in [13], 0.654. The composite z-score in assay [14] is 0.461; in assay [15] it was 1.7; in assay [16] it was 0.704; with Sam68 (KHDRBS1), 1.12; in [17], -0.377; in [18], 1.17. Also, the z-score in [2] came out at 0.236. For the same compound, the composite Z-score in [11] is 0.391 (inactive).

With `CN1C(=O)C2C=CC(C(O)c3ccc(F)cc3)N(N3CCCCC3)C2C1=O` (stereo not given), the composite z-score in assay [1] was 0.491; in assay [3], -0.781; in [4] it was 1.72; in assay [5], 1.23; in [6], 0.212; in assay [7], 0.949. The composite z-score in assay [8] was found to be 0.893; in assay [9] it was 2.05; in [10], 0.164; in the assay with Albumin (Bos taurus), 0.853; in assay [12] it was 0.29; in [13] it was 0.155. Also, the composite z-score in [14] is 0.714; in assay [15], 1.5; in [16] it was 0.804; in the assay with Sam68 (KHDRBS1), 1.32; in assay [17] it was -1.42; in assay [18], 1.08. Further, the z-score in [2] was 0.269. The composite Z-score in [11] was -0.908 (inactive).

On to `Cc1ccc(S[C@]2(C(=O)NCc3ccccc3)CC(=O)N(C3Cc4ccccc4C3)[C@@H]2c2ccc(CO)cc2I)cc1`, for which the composite z-score in assay [1] is 0.241; in [3] it was -1.53; in assay [4], -0.733; in assay [5], -0.0933; in assay [6], -0.0896; in [7], -0.364. In addition, the composite z-score was -0.0496 in assay [8]; -0.129 in assay [9]; 1.3 in assay [10]; 0.254 in the assay with Albumin (Bos taurus); -0.187 in assay [12]; -0.0716 in assay [13]. In addition, the composite z-score in assay [14] is 0.341; in assay [15], 0.401; in [16], 0.458; with Sam68 (KHDRBS1) it was 0.269; in assay [17], -0.224; in assay [18], -0.462. Besides, in assay [2], the z-score was -1.63. The composite Z-score in assay [11] is 3.63 (inactive).

Regarding `C[N+](C)(C)CCCCNC(=O)[C@H]1C[C@H]2C(=O)NCC(=O)N2[C@H]1c1ccc(O)cc1`, the composite z-score in assay [1] is 0.0571; in assay [3] it was 0.794; in assay [4], -1.08; in [5], -0.966; in [6] it was -0.103; in assay [7] it was -0.291. The composite z-score in assay [8] was -0.0037; in assay [9], 0.721; in assay [10], 0.832; with Albumin (Bos taurus), -1.48; in assay [12], 0.175; in assay [13], -0.0457. In addition, the composite z-score in assay [14] was found to be 0.568; in [15], 1.56; in assay [16] it was 1.01; with Sam68 (KHDRBS1), 0.852; in assay [17] it was 1.39; in [18], 1.14. The compound further had a z-score in assay [2] of -0.463. Further, the composite Z-score in [11] is 0.586 (inactive).

Turning to `CCOC(=O)C[C@H]1[C@H](OC(=O)c2ccc(C(=O)c3ccccc3)cc2)[C@@H](NC(=O)C2CCCCC2)c2cc(OCCCO)ccc2N1C(=O)Cc1ccc(OC)cc1`, the composite z-score in assay [1] was 0.773; in [3] it was 0.0258; in assay [4] it was 1.13; in assay [5] it was 0.304; in [6] it was -0.0907; in assay [7] it was -0.0769. Further, the composite z-score is -0.0597 in [8]; 0.602 in assay [9]; 0.237 in [10]; 0.442 with Albumin (Bos taurus); 0.18 in assay [12]; 0.208 in [13]. Besides, the composite z-score turned out to be 0.106 in assay [14]; 0.954 in assay [15]; 1.04 in assay [16]; 0.693 in the assay on Sam68 (KHDRBS1); 0.386 in assay [17]; 0.312 in assay [18]. For the same compound, in assay [2], the z-score is -1.96. Besides, the composite Z-score in [11] is 0.442 (inactive).
